Assay results published in PubChem BioAssay (Tox21).
“And” between values parts separate entries of the source, which are not always exact repeats. Identical values can stand only once. The source made the active and inactive calls. A call without a number means that no potency is given here. Unless noted, the call rests on the fitted dose curve; in most records, active means well fitted curve in the direction sought with a large enough effect in the repeat runs; inconclusive means weak or mixed curves; inactive means no such curve, though single readings can be large; an effect the other way counts as inactive or inconclusive.

Experiments:
[1] = qHTS assay to test for compound auto fluorescence at 535 nm (green) in HEK293 cells (AID 720680)
[2] = qHTS assay to test for compound auto fluorescence at 535 nm (green) in HEK293 cell free culture (AID 720682)
Method in brief: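 Green-label autofluorescence (485 nm excitation, 535 nm emission) measured on compound added to cell-free culture medium (DMEM, 10% FBS). Output is expressed relative to fluorescein.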

[3] = qHTS assay to test for compound auto fluorescence at 590 nm (red) in HEK293 cell free culture (AID 720683)
Method in brief: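 Tox21 10K library compounds were pinned into cell-free DMEM with 10% FBS and fluorescence was read at excitation 540 nm. Activity is expressed as Rose Bengal sodium equivalency.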

[4] = qHTS assay to test for compound auto fluorescence at 590 nm (red) in HepG2 cell free culture (AID 720684)
Method in brief: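 Measured in medium alone (MEM containing 10% FBS) following pintool addition of compound; emission at 590 nm with 540 nm excitation, referenced to Rose Bengal sodium.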

[5] = qHTS assay to test for compound auto fluorescence at 460 nm (blue) in HepG2 cell free culture (AID 720685)
Method in brief: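 Compound (23 nL) or DMSO pinned into cell-free MEM with 10% FBS; blue fluorescence read at 405/460 nm excitation/emission, expressed as auto-fluorescence equivalency to triamterene.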

[6] = qHTS assay to test for compound auto fluorescence at 535 nm (green) in HepG2 cell free culture (AID 720686); further: potency means the concentration at half of the fitted maximal effect
[7] = qHTS assay to test for compound auto fluorescence at 460 nm (blue) in HepG2 cells (AID 720687)
Method in brief: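 Cells (2,000/well in MEM with 10% FBS) attached overnight at 37 C, then were exposed to compound or DMSO for 1 hr at 37 C, 5% CO2. Fluorescence read at Ex/Em 405/460 nm, expressed as triamterene-equivalent signal.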

[8] = qHTS assay to test for compound auto fluorescence at 460 nm (blue) in HEK293 cell free culture (AID 720681)
Method in brief: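 Test compounds were pinned into cell-free culture medium (DMEM with 10% FBS) and fluorescence was read directly at Ex/Em 405/460 nm. Signals were expressed as fluorescence equivalents of triamterene, with DMSO vehicle as control.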

[9] = target: Glucocorticoid receptor (Homo sapiens) (UniProt P04150); assay: qHTS assay to identify small molecule antagonists of the glucocorticoid receptor (GR) signaling pathway (AID 720692; active means well fitted inhibition curve with a large enough effect in the signal ratio in the repeat runs, not every such curve was filed as active; inconclusive means weak or mixed curves, or effect the other way; inactive means no such curve, though single readings can be large or run the other way; the % refers to the signal ratio; further: potency means the concentration at half of the fitted maximal effect)
Method in brief: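 Inhibition of glucocorticoid signalling is measured in HeLa cells with a GRE-controlled beta-lactamase reporter; cells are co-treated with compound and 5 nM dexamethasone (final) for 18 h before FRET substrate readout.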

[10] = qHTS assay to identify small molecule antagonists of the glucocorticoid receptor (GR) signaling pathway - cell viability counter screen (AID 720693); further: nearly all actives have a fitted effect of over 55% in size; further: potency means the concentration at half of the fitted maximal effect
[11] = qHTS assay for identifying genotoxic compounds that show differential cytotoxicity against isogenic chicken DT40 cell lines with known DNA damage response pathways - Rev3 mutant cell line (AID 743014); further: nearly all actives have a fitted effect of over 55% in size; further: potency means the concentration at half of the fitted maximal effect
[12] = qHTS assay for identifying genotoxic compounds that show differential cytotoxicity against isogenic chicken DT40 cell lines with known DNA damage response pathways - Rad54/Ku70 mutant cell line (AID 743015); further: nearly all actives have a fitted effect of over 60% in size; further: potency means the concentration at half of the fitted maximal effect
[13] = target: Androgen receptor (Homo sapiens) (UniProt P10275); assay: qHTS assay to identify small molecule agonists of the androgen receptor (AR) signaling pathway using the MDA cell line (AID 743040; further: nearly all actives have a fitted effect of over 20% in size)
Method in brief: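 Luminescence from ONE-Glo, read after 30 min at room temperature, reflects MMTV-driven luciferase in MDA-kb2 cells (AR- and GR-responsive). Treatment lasted 16 h at 37C, 0% CO2.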

[14] = qHTS assay to identify small molecule antagonists of the androgen receptor (AR) signaling pathway using the MDA cell line - cell viability counter screen (AID 743041; further: nearly all actives have a fitted effect of over 45% in size)
Method in brief: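 Viability counter screen run alongside the AR antagonist reporter: cells seeded 5 h before compound, R1881 added, 16 h incubation at 37C without CO2, fluorescent CellTiter-Fluor signal quantified.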

[15] = target: Androgen receptor (Homo sapiens) (UniProt P10275); assay: qHTS assay to identify small molecule antagonists of the androgen receptor (AR) signaling pathway using the MDA cell line (AID 743042; further: nearly all actives have a fitted effect of over 55% in size; further: potency means the concentration at half of the fitted maximal effect)
Method in brief: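 MDA-kb2 cells (human breast carcinoma, stably carrying an MMTV-luciferase reporter responsive to AR and GR) were plated at 3,000 cells/well and preincubated 5 hr at 37C, then given compound plus R1881 agonist for 16 h. ONE-Glo luminescence was read.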

[16] = target: Glucocorticoid receptor (Homo sapiens) (UniProt P04150); assay: qHTS assay to identify small molecule agonists of the glucocorticoid receptor (GR) signaling pathway (AID 720691; active means well fitted activation curve with a large enough effect in the signal ratio in the repeat runs, not every such curve was filed as active; inconclusive means weak or mixed curves, or effect the other way; inactive means no such curve, though single readings can be large or run the other way; the % refers to the signal ratio; further: potency means the concentration at half of the fitted maximal effect); settings: GR-bla HeLa, beta-lactamase reporter ratio, 18 h; activation: at 62.4 µM (top of the series)
Method in brief: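 qHTS in GR-bla HeLa cells: 4 h settling at 37 C/5% CO2, 18 h compound incubation at 37 C, 2 h LiveBLAzer B/G FRET substrate at room temperature, fluorescence intensity measured.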

[17] = qHTS assay for identifying genotoxic compounds that show differential cytotoxicity against isogenic chicken DT40 cell lines with known DNA damage response pathways - wild type cell line (AID 743012); further: nearly all actives have a fitted effect of over 60% in size; further: potency means the concentration at half of the fitted maximal effect
Method in brief: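 First, wild type DT40 cells were plated at 300 per well and equilibrated about 0.5 h at 37 C/5% CO2. Next, compounds in DMSO were added and exposure lasted 40 h. Finally, CellTiter-Glo was added for 30 min at room temperature and luminescence recorded.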

[18] = qHTS assay to identify small molecule antagonists of the androgen receptor (AR) signaling pathway - cell viability counter screen (AID 743033; further: nearly all actives have a fitted effect of over 45% in size)
[19] = target: Androgen receptor (Homo sapiens) (UniProt P10275); assay: qHTS assay to identify small molecule agonists of the androgen receptor (AR) signaling pathway (AID 743036; active means well fitted activation curve with a large enough effect in the signal ratio in the repeat runs, with a control signal flat, not every such curve was filed as active; inconclusive means weak or mixed curves, or effect the other way; inactive means no such curve, though single readings can be large or run the other way; the % refers to the signal ratio)
Method in brief: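 AR-UAS-bla HEK293 cells, plated 4 h before dosing, were treated with compound for 16 h at 37C. beta-Lactamase reporter read after 2 h with LiveBLAzer B/G FRET substrate at room temperature.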

[20] = target: Androgen receptor (Homo sapiens) (UniProt P10275); assay: qHTS assay to identify small molecule antagonists of the androgen receptor (AR) signaling pathway (AID 743035; active means well fitted inhibition curve with a large enough effect in the signal ratio in the repeat runs, not every such curve was filed as active; inconclusive means weak or mixed curves, or effect the other way; inactive means no such curve, though single readings can be large or run the other way; the % refers to the signal ratio; further: potency means the concentration at half of the fitted maximal effect)
Method in brief: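 Beta-lactamase FRET read (2 h RT incubation with LiveBLAzer B/G) following 16 h of compound plus R1881 treatment of AR-UAS-bla HEK293 cells, which had been pre-incubated 4 h at 37C.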
Tags describe the fitted curve by direction and shape or compound fluorescence and quenching.

Androgen receptor (Homo sapiens), sequence (P10275 whole entry, looked up): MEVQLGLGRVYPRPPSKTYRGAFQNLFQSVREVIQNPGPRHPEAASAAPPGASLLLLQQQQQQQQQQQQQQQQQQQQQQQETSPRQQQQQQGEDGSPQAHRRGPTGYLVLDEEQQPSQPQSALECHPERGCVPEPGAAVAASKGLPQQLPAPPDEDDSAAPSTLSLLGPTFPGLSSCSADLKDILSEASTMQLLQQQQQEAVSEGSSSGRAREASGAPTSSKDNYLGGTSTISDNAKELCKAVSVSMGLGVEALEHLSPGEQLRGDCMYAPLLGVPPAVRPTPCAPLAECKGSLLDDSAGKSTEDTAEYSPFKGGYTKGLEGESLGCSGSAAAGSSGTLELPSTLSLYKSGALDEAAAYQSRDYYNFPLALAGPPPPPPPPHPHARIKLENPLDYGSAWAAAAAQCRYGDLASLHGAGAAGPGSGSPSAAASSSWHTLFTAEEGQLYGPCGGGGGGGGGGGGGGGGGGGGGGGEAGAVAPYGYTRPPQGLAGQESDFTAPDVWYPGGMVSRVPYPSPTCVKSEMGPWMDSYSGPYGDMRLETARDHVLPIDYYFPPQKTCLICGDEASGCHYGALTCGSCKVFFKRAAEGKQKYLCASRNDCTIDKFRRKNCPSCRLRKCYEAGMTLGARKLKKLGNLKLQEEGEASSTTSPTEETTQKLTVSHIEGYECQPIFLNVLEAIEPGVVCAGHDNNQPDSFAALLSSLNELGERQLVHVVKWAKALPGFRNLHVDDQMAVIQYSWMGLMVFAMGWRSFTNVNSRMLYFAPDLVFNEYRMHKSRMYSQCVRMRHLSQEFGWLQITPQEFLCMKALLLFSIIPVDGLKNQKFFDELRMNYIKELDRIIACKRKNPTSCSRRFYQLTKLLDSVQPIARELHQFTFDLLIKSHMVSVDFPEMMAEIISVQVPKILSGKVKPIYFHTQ
Glucocorticoid receptor (Homo sapiens), sequence (P04150 whole entry, looked up): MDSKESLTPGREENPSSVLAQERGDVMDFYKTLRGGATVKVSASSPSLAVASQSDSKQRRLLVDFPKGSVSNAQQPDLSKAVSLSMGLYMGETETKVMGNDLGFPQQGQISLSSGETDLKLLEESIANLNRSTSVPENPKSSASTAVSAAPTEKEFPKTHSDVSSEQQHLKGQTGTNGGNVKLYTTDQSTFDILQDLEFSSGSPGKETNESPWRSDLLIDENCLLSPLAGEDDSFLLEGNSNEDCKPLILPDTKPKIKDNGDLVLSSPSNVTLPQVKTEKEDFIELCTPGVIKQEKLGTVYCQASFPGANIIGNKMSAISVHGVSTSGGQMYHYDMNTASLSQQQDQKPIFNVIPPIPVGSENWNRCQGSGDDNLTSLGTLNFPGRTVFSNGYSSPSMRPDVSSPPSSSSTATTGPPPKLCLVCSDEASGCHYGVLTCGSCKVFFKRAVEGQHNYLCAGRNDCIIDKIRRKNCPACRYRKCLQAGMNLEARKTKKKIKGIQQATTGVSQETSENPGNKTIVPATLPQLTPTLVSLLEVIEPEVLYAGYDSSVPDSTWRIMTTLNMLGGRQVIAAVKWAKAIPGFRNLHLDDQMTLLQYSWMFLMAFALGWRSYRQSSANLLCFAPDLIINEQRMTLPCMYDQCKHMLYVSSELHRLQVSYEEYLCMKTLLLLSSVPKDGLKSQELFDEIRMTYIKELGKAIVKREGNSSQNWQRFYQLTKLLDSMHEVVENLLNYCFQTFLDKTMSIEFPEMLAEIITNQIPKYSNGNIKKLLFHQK

Row | SMILES | outcome [1] | outcome [2] | outcome [3] | outcome [4] | Potency [5] | Potency [6] | Potency [7] | Potency [8] | Potency [9] | Potency [10] | Potency [11] | Potency [12] | Potency [13] | Potency [14] | Potency [15] | Potency [16] | Potency [17] | Potency [18] | Potency [19] | Potency [20]
1 | CS(=O)(=O)c1ccc([C@@H](CC2CCCC2)C(=O)Nc2cnccn2)cc1Cl | inactive | inactive | inactive | inactive | inactive | inactive | inactive |  |  |  |  |  |  |  |  |  |  |  |  | 
2 | CN1CC[C@H](c2c(O)cc(O)c3c(=O)cc(-c4ccccc4Cl)oc23)[C@H](O)C1 | inactive | inactive | inactive | inactive |  | inactive | inactive | inactive | 0.674 µM (active) | 0.601 µM (active) | 0.15 µM (active) | 0.15 µM (active) | inactive | inactive | 106 nM (active) |  |  |  |  | 
3 | CC[N+](CC)(CC)CCC(O)(c1ccccc1)C1CCCCC1 (configuration not stated) | inactive | inactive | inactive | inactive |  | inactive |  | inactive | inactive | inactive | inactive | inactive |  |  |  | inactive | inactive | inactive |  | 
4 | CC1(C)S[C@@H]2[C@H](NC(=O)[C@H](N)c3ccc(O)cc3)C(=O)N2[C@H]1C(=O)O | inactive | inactive | inactive | inactive |  | inactive | inactive |  |  | inactive | inactive | inactive | inactive | inactive |  |  | inactive | inactive | inactive | 
5 | C=CCc1cc(S(=O)(=O)c2ccc(O)c(CC=C)c2)ccc1O | inactive | inactive | inactive | inactive |  | inactive | inactive | inactive |  |  | 68.6 µM (active) | 54.5 µM (active) | inactive |  | 61100 nM (active) | inactive | 30.6 µM (active) |  | inactive | 38.9 µM (active)
6 | CO/N=C(\C(=O)N[C@@H]1C(=O)N2C(C(=O)[O-])=C(C[n+]3cccc4c3CCC4)CS[C@H]12)c1csc(N)n1 | inactive | inactive | inactive | inactive |  | inactive | inactive | inactive |  | inactive | inactive | inactive |  | inactive |  |  | inactive | inactive |  | 
7 | NCC[C@H](O)C(=O)N[C@@H]1C[C@H](N)[C@@H](O[C@H]2O[C@H](CN)CC[C@H]2N)[C@H](O)[C@H]1O[C@H]1O[C@H](CO)[C@@H](O)[C@H](N)[C@H]1O | inactive | inactive | inactive | inactive |  | inactive | inactive | inactive |  |  | inactive | inactive |  | inactive |  |  | inactive | inactive |  | 
8 | CO[C@H]1C[C@@H]2CC[C@@H](C)[C@@](O)(O2)C(=O)C(=O)N2CCCC[C@H]2C(=O)O[C@H]([C@H](C)C[C@@H]2CC[C@@H](O)[C@H](OC)C2)CC(=O)[C@H](C)C=C(C)[C@@H](O)[C@@H](OC)C(=O)[C@H](C)C[C@H](C)/C=C/C=CC=C1C | inactive | inactive | inactive | inactive |  | inactive | inactive | inactive |  |  | 2.7 nM (active) and 2.4 nM (active) | 3.3 nM (active) and 5.3 nM (active) | inactive |  | 21.1 µM (active) and 23.7 µM (active) |  | 2.4 nM (active) and 3 nM (active) | inactive |  | 10.7 µM (active) and 26.8 µM (active)
9 | C=CCN1C(=O)C(CC(C)C)NC1=S (configuration not stated) | inactive | inactive | inactive | inactive |  |  | inactive | inactive | inactive |  | inactive | inactive |  | inactive |  | inactive | inactive | inactive |  | 
10 | O=C1C2CC3CC1CC(O)(C3)C2 | inactive | inactive | inactive | inactive |  |  | inactive | inactive | inactive | inactive | inactive | inactive | inactive | inactive | inactive | inactive | inactive | inactive | inactive | inactive
11 | Clc1nc(C(Cl)(Cl)Cl)c(Cl)c(Cl)c1Cl | inactive | inactive | inactive | inactive |  | inactive | inactive | inactive |  |  | 19.3 µM (active) | 27.3 µM (active) |  |  |  |  | 21.7 µM (active) |  |  | 
12 | CC(C)(C)C(=O)OCC(=O)[C@H]1CC[C@H]2[C@@H]3CCC4=CC(=O)CC[C@]4(C)[C@H]3CC[C@]12C | inactive | inactive | inactive | inactive |  | inactive | inactive | inactive |  | inactive | inactive | inactive |  | inactive |  |  | inactive | inactive |  | 
13 | O=C(CCCCCCCCc1cccnc1)N1CCC(C=C(c2ccccc2)c2ccccc2)CC1 | inactive | inactive | inactive | inactive |  | inactive | inactive | inactive | 21.9 µM (active) | 34.7 µM (active) | 24.3 µM (active) | 24.3 µM (active) | inactive | inactive | inactive |  | 48.6 µM (active) | inactive | inactive | 
14 | CC(=O)[C@]1(O)Cc2c(O)c3c(c(O)c2[C@@H](O[C@H]2C[C@H](N)[C@H](O)[C@H](C)O2)C1)C(=O)c1ccccc1C3=O |  |  | inactive | inactive | inactive | 14.1 µM [fluorescent] (active) | inactive | inactive |  | 3.01 µM (active) | 0.0211 µM (active) | 0.0033 µM (active) | inactive |  | 422 nM (active) | 23.9 µM [inconclusive] (active) | 0.0211 µM (active) |  |  | 3.38 µM (active)
15 | CC(C)c1ccc2sc3ccccc3c(=O)c2c1 | inactive | inactive | inactive | inactive |  | inactive |  |  | inactive | inactive | 54.5 µM (active) | 54.5 µM (active) |  |  |  | inactive |  |  |  | 
